In PubChem BioAssay (NCI):
About 83,000 compounds went through this panel and 20% of them were active in at least one assay; those are over-represented in the sample as a whole.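 Plates (96-well) were seeded with cells, treated with compound at one concentration, and incubated for 48 hours before percent growth was determined.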 Active and inactive are the calls of the source. Rule for the calls: active = growth percent below 10; inactive = the rest.

Tested on: 786-0 renal
Assay: NCI-60 one-dose screen, 48 h (100 = growth as untreated, 0 = no growth, -100 = all killed)
Conditions: 10 µM unless noted

Question: Which growth does the source give for `CC(O)c1cc2ccccc2c(=O)o1` (centres undefined) here?
Answer: 101% (inactive)

Question: Which growth does the source give for `NC/C(=C/F)COc1ccc2nc(NCc3cccnc3)oc2c1` here?
Answer: 92.5% (inactive)

Question: Which growth does the source give for `Cc1ccc(NC(=O)N[C@@H](Cc2cc(F)cc(F)c2)C(=O)NC2C(=O)N3C[C@H](O)C[C@H]3C(=O)N3CCCC[C@H]3C(=O)N[C@@H](CO)C(=O)N3C[C@H](C)C[C@H]3C(=O)O[C@H]2C)c(F)c1` (some centres undefined) here?
Answer: 93.6% (inactive)

Question: How did the growth turn out when `O=c1[nH]c2ccccc2cc1CSc1ccccc1Nc1nccc(-c2ccc(Cl)cc2)n1` was run?
Answer: 101% (inactive)

Question: For `CCn1c(SCC(=O)Nc2cccc(C(=O)/C=C/c3ccc(Br)cc3)c2)nc2ccccc2c1=O`, which growth is on record?
Answer: 99.8% (inactive)

Question: With `Fc1ccc(-c2cc3nc(C(Cl)Cl)nc(-c4ccc(F)cc4)n3n2)cc1` as the compound, how does the growth read?
Answer: 51.4% (inactive)

Question: How did the growth turn out when `CCNC(=O)N1CCc2cc(OC)c(OCCc3ccc(OC)cc3)cc2C1c1ccc(OC)cc1C` (centres undefined) was run?
Answer: 9.54% (active)

Question: `C#CCOC(=O)[C@@H]1CCCN1CC#C` was tested. Which growth did it give?
Answer: 87.8% (inactive)

Question: With `CCNC(=O)N1CCc2cc(OC)c(OCCc3ccc(OC)cc3)cc2C1c1ccc(Cl)cc1C` (centres undefined) as the compound, how does the growth read?
Answer: 9.78% (active)

Question: With `COc1cc2nc(Cl)nc(Nc3cccc(C4=Nc5c(N)nc(N)nc5NC(c5ccc(Br)cc5)C4)c3)c2cc1OC` (centres undefined) as the compound, how does the growth read?
Answer: 64.7% (inactive)

Question: For `COc1ccc(C(=O)CSc2nc3c(c(Nc4ccc(S(N)(=O)=O)cc4)n2)CCCC3)cc1`, which growth is on record?
Answer: 101% (inactive)

Question: How did the growth turn out when `Nn1c(N/N=C/c2nc3ccccc3s2)n[nH]c1=S` was run?
Answer: 96.1% (inactive)

Question: For `Cc1ccc(NC(=O)CNc2cc(C(N)=O)cc(F)c2C)c(Cl)c1`, which growth is on record?
Answer: 92.9% (inactive)

Question: With `Cc1cccc2c3c(sc12)C(c1ccc(Cl)cc1)c1c(nc(CC(=O)Nc2ccccc2)[nH]c1=O)O3` (centres undefined) as the compound, how does the growth read?
Answer: 75.9% (inactive)

Question: `C=C(C=O)[C@@H]1CC[C@]2(C)[C@H](C(=O)C=C3[C@H]4C[C@](C)(C(=O)OC)CC[C@]4(C)CC[C@]32C)[C@@]1(C)CCC#N` was tested. Which growth did it give?
Answer: 13.6% (inactive)

Question: How did the growth turn out when `Nc1nc(-c2cccc([N+](=O)[O-])c2)c(N=Nc2ccccc2)s1` was run?
Answer: 59.7% (inactive)

Question: How did the growth turn out when `CC(=O)C1=C(C)NC(NNC(N)=S)=NC1c1ccccc1` (centres undefined) was run?
Answer: 83% (inactive)

Question: How did the growth turn out when `COc1cc(OC)c(S(N)(=O)=O)cc1C(C)=O` was run?
Answer: 101% (inactive)

Question: With `CCOC(=O)c1c(Nc2ccccc2)nn2c(-c3ccc(OC)cc3)ccnc12` as the compound, how does the growth read?
Answer: 64.5% (inactive)

Question: With `O=C(CCn1c[n+](CC(=O)c2ccc(-c3ccccc3)cc2)c2ccccc21)Nc1cccc2cccnc12` as the compound, how does the growth read?
Answer: 71.5% (inactive)

Question: For `N#C/C(=C\c1ccc(-c2ccc(Cl)cc2Cl)o1)c1ccc(F)cc1`, which growth is on record?
Answer: 94% (inactive)

Question: Which growth does the source give for `O=S(=O)(Nc1ccc2c(c1)OCO2)c1ccc(-c2cnc(C3CC3)o2)cc1` here?
Answer: 46.2% (inactive)

Question: Which growth does the source give for `COc1ccc(/C=C/C(=O)c2cc(S(N)(=O)=O)c(OC)cc2OC)cc1` here?
Answer: 88.1% (inactive)

Question: With `CS(=O)(=O)c1ccc(-n2cc(/C=N/O)c(-c3ccccc3)n2)cc1` as the compound, how does the growth read?
Answer: 79.1% (inactive)

Question: For `COc1ccc2c(c1)c(-c1cc(N)n3nc(-c4cn(C)c5ccc(OC)cc45)cc3n1)cn2C`, which growth is on record?
Answer: 91.9% (inactive)

Question: Which growth does the source give for `C#CC(=O)N(c1ccc(OC)cc1OC)C(C(=O)NCC(=O)OCC)c1cccs1` (centres undefined) here?
Answer: -75.2% (active)

Question: For `C=CCn1c(SCC(=O)Nc2ccc(C(=O)/C=C/c3cc(OC)c(OC)c(OC)c3)cc2)nnc1-c1c[nH]c2ccccc12`, which growth is on record?
Answer: 23.1% (inactive)

Question: `CC(C)(C)CC(C)(C)n1nnnc1C(Nc1nccs1)c1cc2cccc3ccc4cccc1c4c32` (centres undefined) was tested. Which growth did it give?
Answer: 102% (inactive)

Question: How did the growth turn out when `Cc1ccc2c(c1)C(=O)/C(=C/c1cccc(F)c1)S2` was run?
Answer: 103% (inactive)

Question: Which growth does the source give for `CC1(COc2ccc3ncc(C#Cc4cncc(C(=O)Nc5cccc(C(F)(F)F)c5)c4)n3n2)COC1` here?
Answer: 97.9% (inactive)

Question: With `O=C(Nc1nonc1-c1ccccc1)c1ccc(C(F)(F)F)cc1` as the compound, how does the growth read?
Answer: 90.4% (inactive)

Question: `CN1CCN(Cc2ccc(NC(=O)c3cncc(C#Cc4cnc5ccc(N6CCN(C)CC6)nn45)c3)cc2C(F)(F)F)CC1` was tested. Which growth did it give?
Answer: -84.6% (active)

Question: With `COc1cccc2c1CN(C(=O)c1ccc(O)c(C(=O)N3Cc4ccc(OCCC[P+](c5ccccc5)(c5ccccc5)c5ccccc5)cc4C3)c1)C2` as the compound, how does the growth read?
Answer: 103% (inactive)

Question: With `CCCSc1nc(Nc2ccc(/C(C)=N\NC(N)=S)cc2)c(C#N)c(-c2ccccc2)n1` as the compound, how does the growth read?
Answer: 60.3% (inactive)

Question: Which growth does the source give for `C[C@H]1c2[nH]c3ccccc3c2C[C@H]2C(=O)N(CCCCCCC(=O)NO)CC(=O)N21` here?
Answer: 92% (inactive)

Question: Which growth does the source give for `CC1(C)CC[C@]2(C(=O)N3CCOCC3)CC[C@]3(C)C(=CC[C@@H]4[C@@]5(C)C/C(=C/c6ccccn6)C(=O)C(C)(C)[C@@H]5CC[C@]43C)[C@@H]2C1` here?
Answer: 64.4% (inactive)

Question: Which growth does the source give for `C=C(C)[C@@H]1CC[C@]2(COC)CC[C@]3(C)[C@H](CC[C@@H]4[C@@]5(C)CCCNC(C)(C)[C@@H]5CC[C@]43C)[C@@H]12` here?
Answer: 31.4% (inactive)

Question: With `COc1cc(-c2nn(C(C)(C)C)cc2-c2ccnc(NCCCNS(=O)(=O)c3ccccc3)n2)ccc1Cl` as the compound, how does the growth read?
Answer: 77.7% (inactive)

Question: For `Cc1cc(C)c(N2C(=O)CC(Nc3ccc(Cl)cc3Cl)C2=O)c(C)c1` (centres undefined), which growth is on record?
Answer: 102% (inactive)
